# In the supplement of paper PMC6555819:
# Columns and labels:
# Assay in all cases: PBM binding z-score (relative to random genomic background probes); higher = stronger binding; sequences stand for … in GC…GCGATTGACAGCGTAGAATGAAGG
# [1] = system: PPARg:RXRa DBDmut IVT, anti-RXR (DBD mutation: RXRa K156A/R161A, NR concentration 270 nM, RXRa partner concentration 90 nM)
# How it was run: (§1)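 Scanned fluorescence from custom Agilent 4×180K protein-binding microarrays was regression-normalized. Binding z-scores use random background probes as reference. Ligand-free nuclear receptor dimers were incubated on the arrays for 1 h and detected with antibodies against each partner (one per run).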
# [2] = system: PPARg:RXRa IVT, anti-PPARg (NR concentration 270 nM, RXRa partner concentration 90 nM)
# How it was run: as §1
# [3] = system: PPARg DBDmut:RXRa IVT, anti-PPARg (DBD mutation: PPARg1 K132A/R137A, NR concentration 270 nM, RXRa partner concentration 90 nM)
# How it was run: as §1
# [4] = system: PPARg DBDmut IVT, anti-PPARg (DBD mutation: PPARg1 K132A/R137A, NR concentration 270 nM)
# How it was run: as §1
# [5] = system: PPARg homodimer (NR concentration 180 nM)
# How it was run: as §1
# [6] = system: PXR:RXRa (NR concentration 270 nM, RXRa partner concentration 90 nM)
# How it was run: as §1
# [7] = system: PXR homodimer (NR concentration 270 nM)
# How it was run: as §1
# [8] = system: RARa:RXR (NR concentration 270 nM, RXRa partner concentration 90 nM)
# How it was run: as §1
# [9] = system: RARa homodimer (NR concentration 270 nM)
# How it was run: as §1
# [10] = system: RARb:RXRa (NR concentration 270 nM, RXRa partner concentration 90 nM)
# How it was run: as §1
Sequence,PBM binding z-score [1],PBM binding z-score [2],PBM binding z-score [3],PBM binding z-score [4],PBM binding z-score [5],PBM binding z-score [6],PBM binding z-score [7],PBM binding z-score [8],PBM binding z-score [9],PBM binding z-score [10]
ACTATTAGTTGACTTAGGGCAACCGATACGACGC,-0.304,0.722,1.07,1.09,-0.697,0.217,0.409,0.353,0.643,0.958
CGAACTAGGTCATTGACAGGACAGCGAATAGTAA,7.7,7.96,1.01,0.969,1.57,1.35,0.255,2.1,0.179,3.61
CGTCCAAGGTCAAGGTCTGTGAAAGAGACTCGAA,3.42,3.88,2.1,0.39,4.29,3.72,0.462,4.54,1.7,5.24
CGAACTAGGTCAAGGACAGTGAATCTCCGCACGC,8.2,8.25,4.79,1.98,2.91,1.18,-0.052,2.3,0.629,3.94
AATACAGGTTCATCGTAGGCCAGAGTACGCACAG,0.0837,0.966,1.55,1.09,0.907,3.55,1.4,2.46,0.533,1.8
TCTTGTAGATCAGCAGTTTAAGAAAGCTGGCCAA,1.44,0.0506,0.167,0.0418,-0.0273,0.249,-0.18,0.328,0.193,-0.0976
ATCGAAAGGTCGTGAGATGAGTATACAGAAAGGC,-0.3,1.61,1.59,1.02,1.18,3,0.0556,3.62,0.436,3.91
GCTAGTTGGTCAATAAAAGGTCACACACCGGTCG,1.64,3.07,0.532,0.266,4.72,5.3,1.4,5.89,3.47,4.33
TCTTGTAGATCTGCAGGTTAAGAAAGCTGGCCAA,1.64,-0.0995,-0.0196,-0.962,-0.597,0.206,-0.0786,0.383,-0.894,0.204
GCATATAGGTAATACAAGGCGAAAGTCCGATTGT,4.13,2.28,0.423,0.106,0.176,0.00476,-0.179,0.458,-0.221,-0.0161
CAAACTAGGTAAAGGTCAAAGTCGGTTTGTGCCA,6.36,6.65,4.01,1.08,4.48,5.72,2.28,6.09,1.6,4.99
AGAATGAGGTTATCCGTAGATCAGGGAAGAAAGT,3.68,2.42,0.156,1.03,0.547,1.17,0.231,1.76,0.02,1.66
ACTCTTAGTTGACTTAGGGCAACCGATACGACGC,0.723,0.491,1.1,1.39,0.782,0.578,0.291,0.777,0.704,1.04
ACAGACAGGTGAGGAAGGTAACTCAGGCTATCAT,0.129,0.785,0.395,-0.587,-0.277,-0.058,-0.158,0.108,0.0819,0.494
CCTTTCGGGTCACTGACAGGTTATAGCATTTGGA,3.4,3.43,0.931,0.0693,2.97,3.79,0.121,4.74,0.858,4.04
GCTCGTAGATCAAGGTTAAGAAAGACTAAGCTAA,-0.49,-0.249,-1.42,-0.839,-1.01,0.125,-0.272,0.412,-0.428,0.601
AGAACGAGGGCACGCTCAGTTGATAGCAGAGTAG,3.98,4.09,0.654,0.271,0.0615,0.642,0.028,0.591,-0.377,2.64
ATCTCTAGGTATAGTTCAGTGAAAGATCGATAGA,0.435,0.496,1.64,2.13,1.8,0.83,1.11,1.08,1.34,1.15
AGTCAAAGTTCAGGACGAGGGAACGTAAAGCACG,-0.374,1.46,0.293,0.513,2,2.12,0.898,2.09,0.539,4.2
CCTACTGGGCCACGAAAGGTCACTGATTCAGTGA,5.42,6.08,0.0808,0.166,1.93,4.63,0.0856,4.94,0.447,4.07
AGAACGAGGGGACGCTGAGTTGATAGCAGAGTAG,1.17,0.723,0.599,0.498,-0.427,-0.245,0.132,-0.589,-0.633,0.334
TCTAGGTGGTCAAAGGTCACACACTCGAAATGCG,3.06,5.9,1.01,1.59,4.5,6.19,1.82,7.34,2.69,5.22
AGTCAAAGTTCACTAGGAAACGTAAGATTCAGCT,0.0474,2.6,1.13,0.557,2.18,3.61,2.13,2.66,0.899,4.84
CATACAGGGTCAGCTATGCCAGAGTAGGGACGGC,0.895,2.38,0.429,0.135,0.969,2.18,-0.0786,3.05,0.191,4.03
CGTCCAAGGTCATAGGTCAGTGAAGAGATGACGG,3.46,4.78,0.896,-0.0935,3.35,5.48,1.01,6.98,1.13,5.36

Sequence,PBM binding z-score [1],PBM binding z-score [2],PBM binding z-score [3],PBM binding z-score [4],PBM binding z-score [5],PBM binding z-score [6],PBM binding z-score [7],PBM binding z-score [8],PBM binding z-score [9],PBM binding z-score [10]
AGAACTAGGGCACGCTGAGTTGATAGCAGAGTAG,8.03,7.98,3.17,2.05,0.0464,0.214,-0.312,-0.11,-0.599,1.58
AGAATCAGGTTAAGATCAGGGAAACAGAATACAT,2.26,2.1,1.36,1.33,1.01,0.297,1.14,0.552,1.62,1.1
ATCTCTAGGTAACATGTTCAGTGAAAGAGAGGAC,3.39,2.6,1.47,1.39,-0.116,0.0539,-0.0105,0.322,-0.388,0.433
AGAATGAGGTTACCACAGATCAGGGAAACGCTTG,3.9,3.38,1.25,0.385,1.11,1.05,0.472,1.98,0.262,1.99
ATCGAAAGGTCGAGGTGAGCATAGAGAAAGGGAA,0.593,2.74,0.675,0.756,1.39,2.2,-0.0822,3.17,0.169,4.27
CTCGAAAGGTCGGTTGAGGCGAGTATACGGATAA,-0.316,0.197,0.246,-0.285,0.331,1.17,-0.214,2,-0.443,2.66
CCAGACAGGTGATAGGTAACTCAGTCTGGTACGC,0.575,0.559,-0.871,0.0703,0.624,-0.293,-0.225,0.152,0.246,0.0928
TCAGACAGGTGAGGGTAACTCAGGTACGCAGTCG,2.09,1.08,0.134,-0.531,0.237,0.408,-0.0185,0.722,-0.208,1.02
TCTTGTAGATCAAGCAGGGTAAGAAAGCCTGAGT,1.7,0.481,-0.108,-0.000734,-0.854,0.136,-0.0302,0.246,-0.676,-0.148
CCTCCAAGGTCAAAGGTCAGTGAAGAGATGACGG,3.51,5.62,0.87,-0.101,3.71,6.78,2.06,8.62,3.07,6.03
ATCTCTAGGTAACAAGTTCGGTGAAAGAGAGGAC,3.31,2.96,1.06,0.893,1.01,0.677,0.713,0.675,0.59,0.969
ACTATTAGTTGACTTAGGGCTACCGATACGACGC,-0.203,0.114,1.14,0.816,0.416,-0.151,-0.109,0.146,0.74,0.27
CAACCTAGGTCAAGGTCAAAGTCGGTTTGTGCCA,4.85,5.78,-0.338,0.164,3.33,5.19,1.48,5.29,0.703,5.17
TCGAGGAGGTTAGGGGCATTCAGAATGGCGTCGA,1.17,0.304,-0.348,-0.472,1.01,1.03,0.679,0.889,0.232,1.62
CGGAGTAGGTTATGGGGCATTCAGGCAACGGTGA,4.84,5.14,0.983,-0.0364,1.28,0.209,0.125,0.151,0.386,0.965
CCTATTAGTTCACCATAAGGGCAACCGAAGCTCG,0.837,0.596,0.806,0.145,1.92,2.63,1.48,2.33,1.26,3.21
TTACCAAGGTGAAGCTCGTTGATCCCTCTGTAGA,1.63,2.34,-0.257,-0.63,-0.515,-0.27,-0.88,0.172,-0.72,1.29
CCTACTCGGCCAAAGGTCATTGATTCCAATGCTC,3.3,5.09,0.222,-0.127,3.85,5.38,2.54,5.95,1.19,4.56
TAGCCCAGGTCAGATCGGGCCAGTATACGCTATA,-0.572,1.18,-0.255,-0.724,-0.165,1.48,-0.562,1.11,-0.626,2.91
TATACAGGGTCAAAGACCAGAGTACGAATGTCGA,2.05,4.19,1.75,1.67,1.9,3.65,0.419,4.04,0.668,4.25
TTGCCAAGGTGAGCTGAGGTCGTTGATCCAACTC,0.582,1.28,-1.28,-1.13,-0.789,4.61,0.057,1.33,-0.704,1.73
GCGACTGGGGCAAAGCAGGCTACCATAAGGTTGG,4.44,3.34,-0.239,-0.307,-0.349,-0.574,-0.689,-0.126,-1.27,0.579
CGTCCAAGGTCATAGGCGGTCAGTGAAGACAGAT,2.93,3.58,-0.0996,0.332,2.85,5.12,1.57,4.75,1.15,4.94
CTCGAAAGGTCGTGCGCAGGTGAGTATACCAAAC,0.325,2.29,0.196,0.413,1.83,3.65,-0.0048,4.48,0.0809,4.19
